The results in this text go back to PubChem BioAssay (NCATS).

Test [1] has as its target Arylsulfatase A (Homo sapiens) (UniProt P15289). Put plainly: qHTS screen for enhancers of Arylsulfatase A (ASA1): LOPAC Validation Assay (AID 720538). Further: potency means the concentration at half of the fitted maximal effect. The essentials:
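First, ASA-I179S fibroblasts from an MLD patient adhered for 6 hrs. Next, compounds were added for 48h. Then pNCS substrate (0.5mM final) with lysis buffer reacted 14h at room temperature before NaOH stop and fluorescence measurement.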
For orientation: Quantitative high-throughput screening tests each substance at several concentrations.

Test [2] in a line: qHTS for compounds that reverse cellular toxicity of Amyloid beta (A-beta) peptide in yeast: LOPAC Validation Assay (AID 720559).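 Further: plate controls were DMSO for no effect and equimolar ferric chloride plus clioquinol rescue for full effect.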 The essentials: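 Activity is expressed relative to DMSO and an equimolar ferric chloride/clioquinol mix. Compounds were pinned into medium with A-beta-expressing yeast, grown 48 hr at 30 C, then read by absorbance at 600 nm.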
A short description of test [3]: qHTS for Activators of Parkin Expression: LOPAC Validation Assay (NLuc Reporter) (AID 720572;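 further: 0% = DMSO and 100% = positive control compound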). In a few lines:
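Neuronal cells with a Parkin promoter-driven FLuc/NLuc coincidence reporter were treated 24 h at 37 C in 7-point dose response (LOPAC). NLuc luminescence read after FLuc; signals normalized to DMSO and positive control (100%).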

The nature of test [4]: qHTS for Activators of Parkin Expression: LOPAC Validation Assay (FLuc Reporter) (AID 720573;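 further: 0% = DMSO and 100% = positive control compounds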). The essentials:
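A neuronal cell line harbouring FLuc and NLuc reporters behind the Parkin promoter was exposed to compounds for 24 h. Firefly luciferase signal, measured after 10 min with detection reagent, was scaled to DMSO and positive-control wells.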

Test [5] concerns the target T1, Hexokinase-4 (Homo sapiens) + Glucokinase regulatory protein (Homo sapiens) (UniProt P35557+Q14397). Put plainly: qHTS assay for inhibitors of recombinant human GCK-GKRP interaction: Diaphorase-coupled assay (AID 743205). In a few lines: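 Inhibitors of the GCK–GKRP complex relieve GKRP suppression of GCK, detected through a G6PDH–diaphorase cascade reducing resazurin. Human GST-GCK and FLAG-GKRP are used at 10 nM with 5 mM glucose and 0.4 mM ATP.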

Test [6] addresses T1, Hexokinase-4 (Homo sapiens) + Glucokinase regulatory protein (Homo sapiens). Put plainly: qHTS assay for inhibitors of recombinant human GCK-GKRP interaction: ADP-Glo assay (AID 743206).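 Further: plate controls were DMSO plus enzyme for no effect and no enzyme for full effect.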 In a few lines: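 GST-GCK and FLAG-GKRP (15 nM each in the dispensed mix, with 2 uM S6P) react with 0.4 mM ATP and 5 mM glucose (final) in Hepes pH 7.6 for 60 min at room temperature. ADP is measured by ADP-Glo luminescence.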

Test [7] has the same target. Put plainly: qHTS assay for inhibitors of recombinant human GCK-GKRP interaction: HTRF assay (AID 743207).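 Further: 0% = DMSO with GCK present and -100% = DMSO wells lacking GCK.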 In a few lines:
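Steps: dispense GCK–GKRP complex (5 nM each, GST- and FLAG-tagged) with 2 uM S6P; pin in compounds; add XL665/Eu-cryptate-labelled antibodies; incubate 60 min at room temperature; read time-resolved FRET at 665 and 615 nm.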

A short description of test [8]: qHTS Assay for Identifying Gametocytocidal Compounds (AID 743244). Further: potency means the concentration at half of the fitted maximal effect.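 On max response: on the % scale 0 is the no-effect control and ±100 the full control effect; actives lower the fluorescent signal which means gametocytes are killed.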 The note with it: P. falciparum 3D7 stage III-V gametocytes, alamarBlue, 72 h; max response: hits give low values. The essentials: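 Viability read-out was resazurin reduction (alamarBlue, 24 h) measured at Ex 525/Em 598 nm. Beforehand, late-stage (III-V) 3D7 P. falciparum gametocytes at 20,000 cells/well were incubated with compound 72 h at 37C under 5% CO2.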

Where “and” joins values, the source holds several entries; their conditions need not be identical. Identical values can stand only once. A number with no mark means an inactive call. Results filed as inconclusive are left out. Calls of active or inactive are those of the source. The call rests on the fitted dose curve; in most records, active means well fitted curve in the direction sought with a large enough effect; inconclusive means small, poorly fitted or top-dose-only effect, or another doubt; inactive means no such curve, though single readings can be large; an effect the other way counts as inactive or inconclusive.

T1 sequence (P35557 whole entry, looked up): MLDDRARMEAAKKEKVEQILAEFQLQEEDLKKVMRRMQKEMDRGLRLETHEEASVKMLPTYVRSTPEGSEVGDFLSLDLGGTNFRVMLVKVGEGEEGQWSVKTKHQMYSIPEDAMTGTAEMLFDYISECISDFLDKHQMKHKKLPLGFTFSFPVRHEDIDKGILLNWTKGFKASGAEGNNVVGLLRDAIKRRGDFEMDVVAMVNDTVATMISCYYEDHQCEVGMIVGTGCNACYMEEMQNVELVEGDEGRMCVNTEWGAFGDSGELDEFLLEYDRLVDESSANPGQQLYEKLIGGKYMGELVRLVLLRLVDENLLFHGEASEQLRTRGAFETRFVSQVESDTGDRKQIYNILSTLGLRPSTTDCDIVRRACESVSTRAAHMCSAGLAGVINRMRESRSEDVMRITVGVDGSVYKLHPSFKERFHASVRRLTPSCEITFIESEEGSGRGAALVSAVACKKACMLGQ
T1 sequence (Q14397 whole entry, looked up): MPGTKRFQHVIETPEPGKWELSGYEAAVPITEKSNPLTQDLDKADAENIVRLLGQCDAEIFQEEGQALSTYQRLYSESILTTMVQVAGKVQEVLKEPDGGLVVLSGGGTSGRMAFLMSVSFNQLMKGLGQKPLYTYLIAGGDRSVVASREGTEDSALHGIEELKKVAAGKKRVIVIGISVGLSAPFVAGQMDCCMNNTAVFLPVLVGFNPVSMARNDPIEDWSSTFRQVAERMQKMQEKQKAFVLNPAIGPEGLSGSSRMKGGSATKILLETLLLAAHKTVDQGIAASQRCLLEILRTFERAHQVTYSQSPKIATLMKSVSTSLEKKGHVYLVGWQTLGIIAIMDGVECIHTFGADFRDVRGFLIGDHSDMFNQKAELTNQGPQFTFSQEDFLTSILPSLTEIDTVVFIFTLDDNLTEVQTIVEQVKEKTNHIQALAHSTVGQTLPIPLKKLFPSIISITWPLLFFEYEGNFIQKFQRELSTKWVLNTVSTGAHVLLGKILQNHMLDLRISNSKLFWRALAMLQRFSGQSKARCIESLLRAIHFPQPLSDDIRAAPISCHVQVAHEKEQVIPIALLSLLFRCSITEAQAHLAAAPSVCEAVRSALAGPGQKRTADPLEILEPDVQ
Chain of Arylsulfatase A (Homo sapiens) (P15289 whole entry, looked up): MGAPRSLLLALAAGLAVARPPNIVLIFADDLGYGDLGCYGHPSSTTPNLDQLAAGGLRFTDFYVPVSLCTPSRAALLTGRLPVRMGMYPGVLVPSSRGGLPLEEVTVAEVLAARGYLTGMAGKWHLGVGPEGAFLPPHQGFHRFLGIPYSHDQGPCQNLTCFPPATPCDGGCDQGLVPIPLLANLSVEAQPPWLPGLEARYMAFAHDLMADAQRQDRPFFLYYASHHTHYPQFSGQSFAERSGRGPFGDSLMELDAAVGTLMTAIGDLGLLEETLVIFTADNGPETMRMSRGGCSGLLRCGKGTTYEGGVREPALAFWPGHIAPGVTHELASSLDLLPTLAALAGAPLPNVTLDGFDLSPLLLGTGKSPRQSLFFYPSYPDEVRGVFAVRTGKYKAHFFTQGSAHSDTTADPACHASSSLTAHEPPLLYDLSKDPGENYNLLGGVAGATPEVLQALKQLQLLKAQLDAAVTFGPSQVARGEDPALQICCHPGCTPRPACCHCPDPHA

As to `CCCN1C[C@H](CSC)C[C@@H]2c3cccc4[nH]cc(c34)C[C@H]21`, the Potency entry in test [1], in test [3] and in test [7] was “inactive” throughout. Besides, the compound was classed as inactive in test [2], in test [4], in test [5] and in test [6].

Turning to `COc1ccc2c(c1OC)C(=O)O[C@@H]2[C@H]1c2c(cc3c(c2OC)OCO3)CCN1C`, the Potency entry in test [1] and in test [7] was “inactive” each time. Moreover, the compound was classed as inactive in test [2], in test [5] and in test [6]. Further, the max response in test [8] is -4.58% and 10.4%.

`CC(=O)[C@]1(O)Cc2c(O)c3c(c(O)c2[C@@H](O[C@H]2C[C@H](N)[C@H](O)[C@H](C)O2)C1)C(=O)c1ccccc1C3=O`: the Potency result in test [1] and in test [7] was “inactive” each time. In addition, the call in test [2], in test [5] and in test [6] was inactive. Moreover, the Potency in test [8] is 6.31 µM (active) and 1.12 µM (active).

As to `CC[N+](C)(C)c1cccc(O)c1`, the Potency entry in test [1] and in test [7] was “inactive” in each case. The result in test [5] and in test [6] was inactive. Also, the max response in test [8] was 22.6% and 18%.

With `NS(=O)(=O)c1cc2c(cc1Cl)NC(C1CC3C=CC1C3)NS2(=O)=O` (configuration not stated), the Potency result in test [1] and in test [7] was “inactive” each time. In addition, the compound was called inactive in test [2], in test [4], in test [5] and in test [6]. For the same compound, the max response in test [8] is -0.791% and -20.2%.

In the case of `CC(=O)OC(C)C[N+](C)(C)C` (configuration not stated), the Potency result in test [1] and in test [7] was “inactive” in each case. Further, the outcome in test [2], in test [5] and in test [6] was inactive.

In the case of `Cc1nc2ccccn2c(=O)c1CCN1CCC(C(=O)c2ccc(F)cc2)CC1`, the Potency in test [1] is 19 µM (active). In addition, the compound was classed as inactive in test [2], in test [4], in test [5] and in test [6]. Also, the Potency result in test [7] is “inactive”. The max response in test [8] is 14.2%.

As to `NC(Cc1ccc(Cl)cc1)C(=O)O` (configuration not stated), the Potency result in test [1] and in test [7] was “inactive” each time. In addition, the outcome in test [2], in test [5] and in test [6] was inactive. In test [8], the max response is 3.16%.

For the compound `COCCOC(=O)C1=C(C)NC(C)=C(C(=O)OC(C)C)C1c1cccc([N+](=O)[O-])c1` (configuration not stated), the Potency result in test [1] and in test [7] was “inactive” in each case. The outcome in test [2], in test [5] and in test [6] was inactive. Moreover, the max response in test [8] was 18.6% and 13.2%.

With `c1ccc2c(c1)CCCC2C1=NCCN1` (configuration not stated), the Potency entry in test [1] and in test [7] was “inactive” each time. Further, the result in test [2], in test [4], in test [5] and in test [6] was inactive. Also, the max response in test [8] was -2.52% and 13.8%.

`CC1=NS(=O)(=O)c2cc(Cl)ccc2N1`: the Potency entry in test [1] and in test [7] was “inactive” in each case. In addition, the outcome in test [5] and in test [6] was inactive.

For `COCC(=O)O[C@]1(CCN(C)CCCc2nc3ccccc3[nH]2)CCc2cc(F)ccc2[C@@H]1C(C)C`, the compound was classed as inactive in test [2], in test [4], in test [5] and in test [6]. Also, the Potency result in test [3] and in test [7] was “inactive” in each case.

As for `CCn1nc(C(=O)O)c(=O)c2cc3c(cc21)OCO3`, in test [1], the Potency entry is “inactive”. Moreover, in test [8], the max response was 3.16% and -5.51%.

As for `NC(N)=NC(=O)Cc1c(Cl)cccc1Cl`, the Potency result in test [1] and in test [7] was “inactive” each time. The result in test [2], in test [5] and in test [6] was inactive. Also, in test [8], the max response was 5.89% and 26.9%.

Turning to `Fc1ccc(C(c2ccc(F)cc2)N2CCN(C/C=C/c3ccccc3)CC2)cc1`, the Potency entry in test [1] and in test [7] was “inactive” each time. Besides, the result in test [5] and in test [6] was inactive. Besides, the max response in test [8] was 16.8% and 11%.

`c1cnc(N2CCN(Cc3ccc4c(c3)OCO4)CC2)nc1`: the Potency entry in test [1] and in test [7] was “inactive” in each case. Moreover, the compound was classed as inactive in test [2], in test [4], in test [5] and in test [6]. The max response in test [8] was 1.5%.

With `CN(C(=O)CCCOc1ccc2[nH]c(=O)ccc2c1)C1CCCCC1`, the Potency entry in test [1] and in test [7] was “inactive” each time. The call in test [2], in test [5] and in test [6] was inactive.

On to `N[C@@H](COP(=O)(O)O)C(=O)O`, for which the Potency result in test [1] and in test [7] was “inactive” throughout. Besides, the result in test [2], in test [5] and in test [6] was inactive.

For `CCCOc1ccccc1-c1nc2n[nH]nc2c(=O)[nH]1`, the Potency entry in test [1] and in test [7] was “inactive” each time. Moreover, the call in test [2], in test [4], in test [5] and in test [6] was inactive. In addition, the max response in test [8] is -5.53% and 14.3%.

On to `CCOC(=O)C1=C(C)NC(C)=C(C(=O)OC)C1c1cccc(Cl)c1Cl` (configuration not stated), for which the Potency result in test [1] and in test [7] was “inactive” in each case. The compound was classed as inactive in test [2], in test [4], in test [5] and in test [6]. Also, the max response in test [8] was 21.2% and 4.35%.

For `CCN1CCc2nc(N)oc2CC1`, the Potency entry in test [1] and in test [7] was “inactive” throughout. The compound was called inactive in test [2], in test [5] and in test [6]. Besides, the max response in test [8] was 11% and 14%.

With `CCn1ccnc1CC1COc2ccccc2O1` (configuration not stated), the Potency result in test [1] and in test [7] was “inactive” in each case. The compound was called inactive in test [2], in test [4], in test [5] and in test [6]. For the same compound, in test [8], the max response is 13.9% and 11.7%.

With `CC(N=C(NC#N)Nc1ccncc1)C(C)(C)C` (configuration not stated), the Potency entry in test [1] and in test [7] was “inactive” throughout. Further, the outcome in test [2], in test [5] and in test [6] was inactive. In addition, the max response in test [8] is 14.1% and -10.9%.

Consider `CN1CCN(CC(=O)N2c3ccccc3C(=O)Nc3cccnc32)CC1`, for which the Potency entry in test [1] and in test [7] was “inactive” each time. For the same compound, the result in test [5] and in test [6] was inactive. The max response in test [8] is 0.314% and 3.31%.

As for `FC(F)(F)c1ccccc1-n1ccnc1`, the Potency entry in test [1] and in test [7] was “inactive” each time. Moreover, the call in test [2], in test [4], in test [5] and in test [6] was inactive. Further, in test [8], the max response is 18.2% and -13.7%.

For the compound `COc1ccc([C@@H]2Sc3ccccc3N(CCN(C)C)C(=O)[C@@H]2OC(C)=O)cc1`, the Potency result in test [1] and in test [7] was “inactive” throughout. Moreover, the outcome in test [2], in test [5] and in test [6] was inactive. The max response in test [8] is -3.45%.

Turning to `CC(C)NCC(O)c1cc(O)cc(O)c1` (configuration not stated), the Potency entry in test [1] and in test [7] was “inactive” throughout. Also, the result in test [5] and in test [6] was inactive.
